Structures are written as SMILES. Inconclusive results are not listed. Where a call stands in place of a potency, no number is given. A number with no mark means an inactive call. Active and inactive are the calls of the source. Calls follow the shape of the dose curve; as a rule, active = well fitted activation curve with a large enough effect in the signal ratio in the repeat runs (not every such curve was filed as active); inconclusive = weak or mixed curves; inactive = flat fitted curve, though single readings scatter; the % refers to the signal ratio.
Potency is read from the fitted curve at half-maximal effect.

The assay can be described thus: p53 small molecule agonists, cell-based qHTS assay (AID 1963582). The conditions noted are these: HCT-116 p53RE-bla reporter, beta-lactamase FRET ratio, 16 h; series mostly up to 66 µM. The text has this:
National Center for Advancing Translational Sciences [NCATS]
Division of Preclinical Innovation [DPI]
U.S. Environmental Protection Agency [EPA]
National Institutes of Environmental Health Sciences [NIEHS]
National Toxicology Program [NTP]
U.S. Food and Drug Administration [FDA]
p53, a tumor suppressor protein, is activated following cellular insult, including DNA damage and other cellular stresses. The activation of p53 regulates cell fate by inducing DNA repair, cell cycle arrest, apoptosis, or cellular senescence. The activation of p53, therefore, is a good indicator of DNA damage and other cellular stresses. […] The activation of the reporter gene under culture conditions can be detected by fluorescence intensity. This cell line was used to screen the Tox21 10K compound library in a 1536-well plate format and to identify agonists that activate the p53 signaling pathway.
Tox21 Assay Protocol Summary:
The p53RE-bla cells were dispensed at 4,000 cells/5 ul/well in 1536-well black wall/clear bottom plates using a Multidrop dispenser. After the assay plates were incubated at a 37 C/5% CO2 incubator for 5 hours, 23 nL of compounds dissolved in DMSO, positive controls or DMSO only was transferred to the assay plate by a pin tool. The plates were incubated at 37 C for 16 hours. After 1 uL of LiveBLAzerTM B/G FRET substrate was added using a Flying Reagent Dispenser, the plates were incubated at room temperature for 2 hours, and fluorescence intensity was measured by an Envision plate reader.
In the case of `CCCCOC(=O)CC#N`, the Potency result was “inactive”.

For the molecule `C=CC(=O)OCCC#N`, the Potency entry was “inactive”.

For `CC(C)COCC(CN(Cc1ccccc1)c1ccccc1)N1CCCC1` (stereo not given), the Potency entry is “inactive”.

For `CC[C@H]1OC(=O)[C@H](C)[C@@H](O[C@H]2C[C@@](C)(OC)[C@@H](O)[C@H](C)O2)[C@H](C)[C@@H](O[C@@H]2O[C@H](C)C[C@H](N(C)C)[C@H]2O)[C@](C)(O)C[C@@H](C)CN(C)[C@H](C)[C@@H](O)[C@]1(C)O`, the Potency result is “inactive”.

As to `CCOc1ccc(NC(C)=O)cc1N`, the Potency entry is “inactive”.

Consider `Nc1ccc(O)c(N)c1`, for which the Potency entry was “inactive”.

As for `C=C[C@](C)(O)CC[C@@H]1[C@@]2(C)CCCC(C)(C)[C@@H]2CC[C@@]1(C)O`, the Potency result is “inactive”.

Turning to `O=C(/C=C/c1ccccc1)OCCc1ccccc1`, the Potency result was “inactive”.

Regarding `COC(=O)c1ccc(C(=O)O)cc1`, the Potency result was “inactive”.

As to `COC(C)(C)CC(C)=O`, the Potency entry was “inactive”.

Turning to `C[C@@H]1C[C@H]2[C@@H]3C[C@H](F)C4=CC(=O)C(Cl)=C[C@]4(C)[C@@]3(F)[C@@H](O)C[C@]2(C)[C@@]1(O)C(=O)CO`, the Potency entry is “inactive”.

On to `Nc1ccc([N+](=O)[O-])c(N)c1`, for which the Potency result is “inactive”.

On to `CCCc1ncc(C[n+]2ccccc2C)c(N)n1`, for which the Potency entry was “inactive”.

As for `COCCOC[C@H](CC1(C(=O)NC2CCC(C(=O)O)CC2)CCCC1)C(=O)Oc1ccc2c(c1)CCC2` (stereo not given in full), the Potency entry was “inactive”.

Regarding `CC(=O)c1c(C)c([N+](=O)[O-])c(C(C)(C)C)c([N+](=O)[O-])c1C`, the Potency entry is “inactive”.

Turning to `C=Cc1ccc(O)c(OC)c1`, the Potency result is “inactive”.

Take `CCCCOc1ccc(N)cc1`: the Potency entry is “inactive”.

In the case of `Clc1ccc2cc3ccccc3cc2c1`, the Potency was 40.7 µM (active).

For `C=C[Si](OCC)(OCC)OCC`, the Potency entry was “inactive”.

As to `O=C(O)c1cc(C(=O)O)cc(C(=O)O)c1`, the Potency entry is “inactive”.

Regarding `O=C(c1ccc(F)cc1)C1CCN(CCn2c(=S)[nH]c3ccccc3c2=O)CC1`, the Potency result is “inactive”.

Take `O=c1[nH]sc2ccccc12`: the Potency result is “inactive”.

Consider `O=[N+]([O-])c1cc(N(CCO)CCO)ccc1NCCO`, for which the Potency entry is “inactive”.

For `C[C@H]1[C@H](NC(=O)/C(=N/OC(C)(C)C(=O)O)c2csc(N)n2)C(=O)N1S(=O)(=O)O` (stereo in doubt), the Potency result is “inactive”.

With `Cc1ccc2ccc(Cl)cc2n1`, the Potency entry was “inactive”.

Consider `CC(S)C(C)S` (stereo not given), for which the Potency entry was “inactive”.

As to `CC1(C)CC(=O)CC(C)(C)N1`, the Potency entry was “inactive”.

In the case of `COC(=O)C1=C(C)NC(C)=C(C(=O)OC)C1c1ccccc1[N+](=O)[O-]`, the Potency result is “inactive”.

For `CC1(C)CCC[C@]2(C)[C@H]3CC(=O)O[C@]3(C)CC[C@@H]12`, the Potency entry was “inactive”.

Consider `CCCCCCCCCCCCN1CCCC1=O`, for which the Potency entry is “inactive”.

For `CN(C)C(=O)C(CCN1CCC(O)(c2ccc(Cl)cc2)CC1)(c1ccccc1)c1ccccc1`, the Potency result is “inactive”.

On to `C1CCC2=NCCCN2CC1`, for which the Potency result is “inactive”.

Turning to `FC1(F)C(F)(F)C(F)(F)C2(F)C(F)(F)C(F)(F)C(F)(F)C(F)(F)C2(F)C1(F)F` (stereo not given), the Potency result is “inactive”.

On to `CCC(C)Nc1ccc(NC(C)CC)cc1` (stereo not given), for which the Potency entry was “inactive”.

Turning to `O=S(=O)(O)c1cc(I)c(O)c2ncccc12`, the Potency entry was “inactive”.

`COc1cc2nc(N3CCN(C(=O)C4COc5ccccc5O4)CC3)nc(N)c2cc1OC` (stereo not given): the Potency entry is “inactive”.

With `C=CC(=O)Nc1cc2c(Nc3ccc(F)c(Cl)c3)ncnc2cc1OCCCN1CCOCC1`, the Potency result is “inactive”.

`O=C(O)CN(CCN(CC(=O)O)CC(=O)O)CC(=O)O`: the activation was -4.53% [at 2.33 µM].

With `CCC(C)(CN(C)C)OC(=O)c1ccccc1` (stereo not given), the Potency result was “inactive”.

Regarding `COc1nccnc1CC(C)C`, the Potency result is “inactive”.

Source of the values: PubChem BioAssay (Tox21).
